Results published in the supplement of paper PMC10681739.

How the values were obtained:
ETS1 [1] = target: T1, ETS1 (UniProt P14921); test: ETS1 binding intensity (PBM fluorescence), ETS1 alone (arbitrary fluorescence units); higher = stronger binding; conditions: ETS1 concentration 1 nM; RUNX1 concentration 0 nM
T1 sequence: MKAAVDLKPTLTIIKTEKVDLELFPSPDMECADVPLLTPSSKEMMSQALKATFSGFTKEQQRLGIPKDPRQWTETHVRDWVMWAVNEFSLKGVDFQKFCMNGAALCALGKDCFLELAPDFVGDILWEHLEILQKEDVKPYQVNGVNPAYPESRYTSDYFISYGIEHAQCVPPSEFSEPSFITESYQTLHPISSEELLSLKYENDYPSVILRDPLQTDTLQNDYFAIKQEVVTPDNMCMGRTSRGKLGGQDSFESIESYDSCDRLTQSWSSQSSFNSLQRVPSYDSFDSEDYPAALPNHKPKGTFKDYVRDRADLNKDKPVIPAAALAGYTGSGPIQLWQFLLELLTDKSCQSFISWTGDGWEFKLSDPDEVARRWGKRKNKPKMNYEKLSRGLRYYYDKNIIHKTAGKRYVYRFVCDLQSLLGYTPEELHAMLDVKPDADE

RUNX1 [2] = target: RUNX1 (UniProt Q01196); test: RUNX1 binding intensity (PBM fluorescence), RUNX1 alone (arbitrary fluorescence units); higher = stronger binding; conditions: RUNX1 concentration 2 nM; ETS1 concentration 0 nM
Chain of RUNX1 (Q01196 whole entry): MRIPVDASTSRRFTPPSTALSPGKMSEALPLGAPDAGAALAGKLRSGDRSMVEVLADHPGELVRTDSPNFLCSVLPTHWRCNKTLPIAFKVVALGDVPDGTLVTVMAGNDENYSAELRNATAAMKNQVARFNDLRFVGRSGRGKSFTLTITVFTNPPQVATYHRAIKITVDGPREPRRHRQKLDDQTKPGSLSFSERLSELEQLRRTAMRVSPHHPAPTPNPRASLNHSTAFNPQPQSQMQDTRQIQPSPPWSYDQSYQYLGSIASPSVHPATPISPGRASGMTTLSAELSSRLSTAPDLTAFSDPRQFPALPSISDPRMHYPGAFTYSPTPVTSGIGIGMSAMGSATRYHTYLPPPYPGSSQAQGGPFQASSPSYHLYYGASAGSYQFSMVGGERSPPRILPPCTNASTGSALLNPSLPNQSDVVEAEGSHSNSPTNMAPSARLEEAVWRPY
Description: (§1)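 Cooperative gcPBM on 36-bp genomic probes with neighbouring ETS1 and RUNX1 sites. Recombinant human RUNX1 (2 nM) was incubated alone or with ETS1 (25 nM) and detected with anti-RUNX1 antibody plus Alexa488 secondary. Values are medians over 4 replicate spots; the RUNX1+ETS1 data were normalised to the RUNX1-only data. The probes sit in constant array flanks that are not printed.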

ETS1 [3] = target: T1, ETS1; test: ETS1 binding intensity (PBM fluorescence) in presence of RUNX1, normalised to ETS1-only experiment (arbitrary fluorescence units); higher = stronger binding; conditions: ETS1 concentration 1 nM; RUNX1 concentration 25 nM
RUNX1 [4] = target: RUNX1 (UniProt Q01196); test: RUNX1 binding intensity (PBM fluorescence) in presence of ETS1, normalised to RUNX1-only experiment (arbitrary fluorescence units); higher = stronger binding; conditions: RUNX1 concentration 2 nM; ETS1 concentration 25 nM
Description: as §1
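For RUNX1 binding intensity (PBM fluorescence) in presence of ETS1, normalised to RUNX1-only experiment in this document: Full-length recombinant human ETS1 or RUNX1 bound to double-stranded 36-bp genomic probes on microarrays, detected by protein-specific primary antibody and Alexa488 secondary, spot fluorescence as median of four replicate spots.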
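For RUNX1 binding intensity (PBM fluorescence), RUNX1 alone in this document: Full-length recombinant human RUNX1 bound to double-stranded 36-bp genomic probes on a high-density microarray, scored as Alexa488 fluorescence per spot via anti-RUNX1 antibody, median of four replicate spots.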

| Sequence | ETS1 binding intensity (ETS1 [1]) | RUNX1 binding intensity (RUNX1 [2]) | ETS1 binding intensity (ETS1 [3]) | RUNX1 binding intensity (RUNX1 [4]) |
| --- | --- | --- | --- | --- |
| AGCCTTAATTACCCGGAAGTGCGGTCCCAGGGACTT | 8970 | 768 | 12200 | 1710 |
| CCACTGCCGGAAGGGGAACTGTGGGGGTGCGCGAGT | 1110 | 820 | 963 | 1040 |
| GAAGCGGAAGTCGCTGAGGGGTGGTGAAGCGGTTGG | 1930 | 710 | 2420 | 1010 |
| GGCTTCCGCCTGCCGAGCGGCCCCGGACCGCAGGCC | 343 | 830 | 768 | 1980 |
| CACGCCTGCGGAAGATGAAAACCACACGTCATGCAG | 448 | 960 | 803 | 915 |
| CTTTTCCATGCAGGAAGTGGTTTTTAGAGTGTAGAG | 7750 | 896 | 20100 | 2920 |
| CCCTTCGCTTCCGCTCCGCGTTCCCACAATGCAGTG | 884 | 1600 | 1090 | 3700 |
| TTACCATCGCCCTTCCTGTGGGCTGGGAGGCCAGGT | 468 | 754 | 373 | 1060 |
| GGGGCGGCTTCCGGCGGCGTGACCTGACCGCAAGAG | 995 | 2950 | 4920 | 9110 |
| GAGCGCAGGACGGAAGCTCGGTGCGGGTGCGGCCTC | 964 | 702 | 938 | 917 |
| TCCGGAAATAGATAATATCTAGTTAAACCTCAAAAT | 1540 | 786 | 2850 | 965 |
| TCGGAGACGGCGAAAGGAAACCGCAAGGAGGCCACC | 642 | 4180 | 2820 | 9290 |
| ACCACGAGCCCAGGATGCGGTTTATGCGCTGTCGGG | 699 | 2660 | 2890 | 4230 |
| CCCGGAGGACGTCCGGCCTCTGTGAGCCGCAACCTT | 440 | 838 | 561 | 1370 |
| ATCAGTCAACTTCCCCCACTCCCTCCCACAAAGAAA | 1010 | 1400 | 979 | 1300 |
| GCTCGGAAATACCAATATTGGGCTGTGGTATTTGAA | 412 | 911 | 626 | 953 |
| TCTAACGCTGAAGGAGGATGTGGTTTCCTATTGGAC | 1770 | 880 | 11500 | 2110 |
| GCTCAAGTACCGGAAAGGCCCGCAGAAAGAAGGGCA | 1400 | 748 | 1270 | 1060 |
| GGAGGGGAGCAGGAAGCTGAGGTTTTGTGAGTCAGA | 1090 | 753 | 2490 | 1070 |
| TTCTCATCCGGCCGGCTTGCTTTCCCCTGCGGTCGT | 394 | 962 | 641 | 1650 |

| Sequence | ETS1 binding intensity (ETS1 [1]) | RUNX1 binding intensity (RUNX1 [2]) | ETS1 binding intensity (ETS1 [3]) | RUNX1 binding intensity (RUNX1 [4]) |
| --- | --- | --- | --- | --- |
| CGAGCTCGGTGTTCCGCTTTTTGTGGGCCGGGTGGG | 467 | 1080 | 478 | 903 |
| CTGCTTCCGGCCCCGGGGTTCGCTACCCCACAATCC | 1210 | 981 | 1240 | 2530 |
| CCGCCACCGGAAGCGCCCTCCTAATCCCCGCAGCGC | 6290 | 978 | 6170 | 1920 |
| CCCCTCGCCCTTCCGCATTGCGGGTTACTTCGGTTG | 521 | 1900 | 591 | 3510 |
| CAAATGAATAAAGGATGTGGTAAATTATTTTCTTCT | 935 | 814 | 5660 | 1780 |
| CAGCAGAGGCGCGGATGTGGTTAAACGAGTGCCGTC | 775 | 876 | 6770 | 3670 |
| TGGTTAGGGAGAGGGGGATGTGGTTAGGGTGAGGGA | 530 | 1110 | 3960 | 1140 |
| AGGGTTGGGGAGGATGTTGTGGTTATTATTGACATA | 845 | 1570 | 4990 | 2840 |
| ACACACTGACTTCCTGTTGTGGGAGATAAAGTGTGG | 2500 | 698 | 2780 | 1730 |
| GCGCGGCCAGAGAAAGGATGTGGTATAGCAGAAAGT | 1260 | 865 | 4380 | 1040 |
| CTCTGAACTTCCTCTCTTTTAACCACAACTTACTAC | 549 | 10500 | 1420 | 14100 |
| ACTCACTTCCGTTTAGCTTATCAACCACCAAGAGAC | 1020 | 1390 | 1060 | 3210 |
| CTGTCTGCTTCCCGTGGCCAGCCCTGACCGCGGCCC | 351 | 1060 | 621 | 1430 |
| GAAGAGGGTGGAGAAGGAAGTGGTCACACCACTTGC | 1140 | 675 | 2380 | 929 |
| ACCCGGATGTCGTTGGGCAGGAACTGCGGTGAGGGC | 2580 | 829 | 7980 | 1490 |
| CCCTCACCCCAGCTTTCCTGTGGTTAACCAAACCCC | 518 | 7290 | 822 | 9960 |
| TGGAAGCGGCTTCCGGGGTGAATGCGGTTGGATCGT | 1150 | 1030 | 3990 | 3030 |
| CTTGCTTAACGCTTCCTGAGGGGTGGTTTGGGTTTT | 448 | 837 | 369 | 953 |
| CACTTCCTATCGCTACATAACAAATTACCACAGACT | 451 | 2490 | 642 | 6310 |
